test system: Vero E6 infected with SARS-CoV-2; experiment: morphology score (similarity to uninfected cells); higher = more like uninfected cells; conditions: 24 h

SMILES | morphology score
NCC(=O)O (10 µM) | 0.146
Cc1c(CC(C)(C)C(=O)O)n(Cc2ccc(Cl)cc2)c2ccc(F)cc12 (10 µM) | -0.214
CN1C(=O)OC(C)(C)C1=O [trimethadione] (10 µM) | 0.1
CCCCCC(=O)O[C@]1(C(C)=O)CC[C@H]2[C@@H]3CCC4=CC(=O)CC[C@]4(C)[C@H]3CC[C@@]21C [17-hydroxyprogesterone-caproate] (10 µM) | 0.523
CO[C@]12C[C@@H](COC(=O)c3cncc(Br)c3)CN(C)[C@@H]1Cc1cn(C)c3cccc2c13 [nicergoline] (10 µM) | 0.275
CCCn1c(=O)c2[nH]c(-c3cnn(Cc4cccc(C(F)(F)F)c4)c3)nc2n(CC)c1=O (10 µM) | 0.163
C[C@@H]([C@@H](O)c1ccc(O)cc1)N1CCC(O)(c2ccccc2)CC1 [traxoprodil] (10 µM) | -0.037
O=C(O)CCCCCCCC(=O)O [azelaic-acid] (10 µM) | 0.0279
CCCN(CCC)CCc1ccc(OC)c(OCCc2ccccc2)c1 (10 µM) | 0.353
COc1ccc(S(=O)(=O)Nc2cccnc2Nc2ccc(O)cc2)cc1 (10 µM) | -0.213
COc1ccc(CCNCC(O)COc2cccc(C)c2)cc1OC (stereo not given) [bevantolol] (10 µM) | -0.027
C#C[C@]1(OC(C)=O)CC[C@H]2[C@@H]3CCC4=CC(=O)CC[C@@H]4[C@H]3CC[C@@]21C [norethindrone-acetate] (10 µM) | -0.146
Cn1cc(C[C@@H](N)C(=O)O)c2ccccc21 [indoximod] (10 µM) | 0.183
C[C@H](N)Cn1ccc2cc(F)c(Cl)cc21 (10 µM) | 0.45
Nc1cc(C(F)(F)F)c(-c2nc(N3CCOCC3)nc(N3CCOCC3)n2)cn1 (10 µM) | 0.0308
O=C(Nc1c[nH]nc1-c1nc2ccc(CN3CCOCC3)cc2[nH]1)NC1CC1 (0.833333 µM) | 0.0293
FC(F)(F)c1ccc(CNc2ccc(Cc3c[nH]c4ncc(Cl)cc34)cn2)cn1 [pexidartinib] (10 µM) | 0.473
C[C@@H]1NC(=O)[C@@H]2CCCN2C(=O)[C@H](CC(N)=O)NC(=O)[C@@H]2CSSC[C@H](N)C(=O)N[C@H]3CSSC[C@H](NC1=O)C(=O)N[C@@H]([C@@H](C)O)C(=O)NCC(=O)N[C@H](C(=O)N[C@@H](Cc1ccc(O)cc1)C(=O)O)CSSC[C@H](NC(=O)[C@H](Cc1ccc(O)cc1)NC(=O)[C@H](CCC(=O)O)NC3=O)C(=O)N2 [linaclotide] (10 µM) | 0.0259
COC(=O)Nc1nc2cc(SC(C)C)ccc2[nH]1 [methiazole] (0.833333 µM) | -0.254
CN(NC(=O)CC(=O)NN(C)C(=S)c1ccccc1)C(=S)c1ccccc1 [elesclomol] (10 µM) | 0.879

SMILES | morphology score
O=C(NCC(=O)N1CC[C@H](N[C@H]2CC[C@@](O)(c3ccc(-c4ncccn4)cn3)CC2)C1)c1cccc(C(F)(F)F)c1 (10 µM) | 0.0269
CC(C)(O)c1ccn2c(-c3ccc(F)c(-c4ccc(F)cc4C#N)c3)cnc2c1F (10 µM) | -0.0136
COc1cc2ncnc(Nc3ccc(Cl)cc3F)c2cc1OC (10 µM) | -0.174
NS(=O)(=O)c1cc2c(cc1Cl)NC(C1CC3C=CC1C3)NS2(=O)=O (stereo not given) [cyclothiazide] (10 µM) | 0.0121
O=C(CC1NCCCC1O)Cn1cnc2cc(Br)c(Cl)cc2c1=O (stereo not given) [halofuginone] (0.833333 µM) | -0.082
CN1CCN(c2ccc(/C=C(\C#N)c3ccccc3Br)cc2)CC1 (10 µM) | -0.13
Cc1ccccc1/N=N/c1ccc(/N=N/c2c(O)ccc3ccccc23)c(C)c1 [sudan-IV] (10 µM) | 0.126
O=C(Nc1ccc(-c2ccnc(Nc3ccc(N4CCOCC4)cc3)n2)cc1)C1CCCN1 (stereo not given) (10 µM) | 0.607
CNC[C@H](O)c1cccc(O)c1 [phenylephrine] (10 µM) | -0.0115
COc1cc(NC(C)CCCN)c2ncccc2c1 (stereo not given) [primaquine] (10 µM) | 0.491
Oc1ccc2ccccc2c1 [beta-naphthol] (10 µM) | -0.0489
CCn1cc(C(=O)O)c(=O)c2cc(F)c(N3CCNCC3)nc21 [enoxacin] (10 µM) | 0.124
CC1(C)S[C@@H]2[C@H](NC(=O)Cc3ccccc3)C(=O)N2[C@H]1C(=O)O [benzylpenicillin] (10 µM) | -0.0812
COc1cccc2c1C(=O)c1c(O)c3c(c(O)c1C2=O)C[C@@](O)(C(=O)CO)C[C@@H]3O[C@H]1C[C@H](N)[C@H](O[C@@H]2CCCCO2)[C@H](C)O1 [pirarubicin] (10 µM) | -0.0488
CC(CCc1ccc(O)cc1)NCCc1ccc(O)c(O)c1 (stereo not given) [dobutamine] (10 µM) | -0.179
CC(C)=CCC/C(C)=C/CC/C(C)=C/CCC(=O)OC/C=C(\C)CCC=C(C)C [geranyl-farnesylacetate] (10 µM) | -0.0168
CC(COc1ccccc1)N(CCCl)Cc1ccccc1 (stereo not given) [phenoxybenzamine] (10 µM) | 0.146
CNc1ncnc2c1ncn2[C@@H]1O[C@H](CO)[C@@H](O)[C@H]1O [N6-methyladenosine] (10 µM) | -0.0577
N#Cc1cc(NC(=O)C(=O)O)c(Cl)c(NC(=O)C(=O)O)c1 [lodoxamide] (10 µM) | -0.0976
CN1CC(=O)NC1=N [creatinine] (10 µM) | 0.0578
